Where “and” joins values, the source holds several entries; their conditions need not be identical. Equal values may be shown once. Records with an inconclusive call do not appear. Some structures have more than one record in an assay (separate samples or runs), and their calls can disagree. Calls of active or inactive are those of the source. Calls come from the whole dose curve; as a rule, active = well fitted curve in the direction sought with a large enough effect; inconclusive = small, poorly fitted or top-dose-only effect, or another doubt; inactive = no such curve, though single readings can be large; an effect the other way counts as inactive or inconclusive.
assay: Primary qHTS for inhibitors of nuclear receptor binding SET domain protein 2 (NSD2) in an isogenic RCH-ACV NSD2 p.E1099K mutant (9B) (AID 1645876); conditions: RCH-ACV NSD2 E1099K (9B) viability, CellTiter-Glo, 72 h; series mostly up to 44.9 µM; activity change, negative = viability loss: at the top concentration
% is set by controls: 0 for no effect and ±100 for the full control effect; potency is the fitted concentration of half-maximal effect.
Note: nearly all actives have a fitted effect of over 70% in size.

Row | Compound | outcome | activity change, negative = viability loss | Potency
1 | CN=C(NC#N)NCCSCc1csc(N=C(N)N)n1 | inactive |  | 
2 | Cc1ncc(CSSCc2cnc(C)c(O)c2CO)c(CO)c1O |  | -5.05% (inactive) | 
3 | C[C@@H]1CN(CCCn2c3ccccc3c3ccccc32)C[C@H](C)N1 |  |  | 26.6 µM (active)
4 | CC(O)(P(=O)(O)O)P(=O)(O)O |  | 6.57% (inactive) | 
5 | COc1c(C)c2c(c(O)c1C/C=C(\C)CCC(=O)O)C(=O)OC2 |  |  | 66.8 nM (active) and 833 nM (active)
6 | COc1ccc(C2C(=O)c3ccccc3C2=O)cc1 | inactive |  | 
7 | OC[C@@H](O)[C@@H](O[C@@H]1O[C@H](CO)[C@H](O)[C@H](O)[C@H]1O)[C@H](O)[C@@H](O)CO | inactive |  | 
8 | CCOc1ccc2nc3cc(N)ccc3c(N)c2c1 |  |  | 5.96 µM (active)
9 | CNC(=O)CN(CCN(CCN(CC(=O)[O-])CC(=O)NC)CC(=O)[O-])CC(=O)[O-].O.[Gd+3] | inactive |  | 
10 | CCCSS/C(CCO)=C(\C)N(C=O)Cc1cnc(C)nc1N |  |  | 15 µM (active)
11 | CN=C(NC#N)Nc1ccc(C2=NNC(=O)CC2C)cc1 (stereo not drawn) |  | -1.4% (inactive) | 
12 | COC(=O)C1=C(C)NC(C)=C(C(=O)O[C@@H]2CCCN(Cc3ccccc3)C2)[C@@H]1c1cccc([N+](=O)[O-])c1 |  |  | 21.1 µM (active) and 25.8 µM (active)
13 | CCOc1ccc(NC(=O)CC(C)O)cc1 (stereo not drawn) |  | -5.18% (inactive) | 
14 | COc1cc(C(=S)N2CCOCC2)cc(OC)c1OC |  | 0.996% (inactive) | 
15 | COc1cccc(OC)c1C(=O)N[C@@H]1C(=O)N2[C@@H]1SC(C)(C)[C@@H]2C(=O)O |  |  | inactive
16 | C[C@H](CCC(=O)O)[C@H]1CC[C@H]2[C@@H]3C(=O)C[C@@H]4CC(=O)CC[C@]4(C)[C@H]3CC(=O)[C@]12C | inactive |  | 
17 | CC[N+](CC)(CCNC(=O)C(=O)NCC[N+](CC)(CC)Cc1ccccc1Cl)Cc1ccccc1Cl |  | -4.94% (inactive) | 
18 | CCOC(=O)OC(C)OC1=C(C(=O)Nc2ccccn2)N(C)S(=O)(=O)c2ccccc21 (stereo not drawn) | inactive |  | 
19 | CC(C)(CO)[C@@H](O)C(=O)NCCCO |  | 8.27% (inactive) | 
20 | CC(=O)OCC(=O)[C@@]12OC(C)(C)O[C@@H]1C[C@H]1[C@@H]3C[C@H](F)C4=CC(=O)C=C[C@]4(C)[C@@]3(F)[C@@H](O)C[C@@]12C |  |  | inactive

Row | Compound | outcome | activity change, negative = viability loss | Potency
21 | CCC(=O)c1c(O)cc(O)cc1O |  | 0.496% (inactive) | 
22 | CCCCS(=O)(=O)N[C@@H](Cc1ccc(OCCCCC2CCNCC2)cc1)C(=O)O |  |  | inactive
23 | CCCCOc1ccc(C(=O)CCN2CCCCC2)cc1 |  |  | 15 µM (active)
24 | CN(C)CCOc1ccccc1Cc1ccccc1 |  | -12.4% (inactive) | 
25 | Nc1ccc(/C=C/c2ccc(N)cc2S(=O)(=O)O)c(S(=O)(=O)O)c1 | inactive [at 0.588 µM] |  | 
26 | O=C1[C@H]2CCCC[C@H]2C(=O)N1CCCCN1CCN(c2nsc3ccccc23)CC1 |  |  | 21.1 µM (active)
27 | CC(=O)N(O)CCCCCNC(=O)CCC(=O)N(O)CCCCCNC(=O)CCC(=O)N(O)CCCCCN |  |  | 7.5 µM (active) and 5.25 µM (active)
28 | Cc1c(C(N)=O)cc([N+](=O)[O-])cc1[N+](=O)[O-] |  | 5.56% (inactive) | 
29 | Cc1cccn2c(=O)c(-c3nnn[nH]3)cnc12 |  | 1.23% [at 17.3 µM] (inactive) | 
30 | CC(=O)OCC(=O)NCCCOc1cccc(CN2CCCCC2)c1 |  | 9.27% (inactive) | 
31 | CCOc1ccc(Cc2nccc3cc(OCC)c(OCC)cc23)cc1OCC |  |  | 2.37 µM (active)
32 | NC(CS)C(=O)O (stereo not drawn) | inactive |  | 
33 | CCCCCCCCCCCCCCCC[N+](C)(C)CCN(Cc1ccc(OC)cc1)c1ncccn1 |  |  | 0.668 µM (active)
34 | C/C=C/c1ccc(OC)cc1 |  | 1.7% (inactive) | 
35 | CC(Cc1ccccc1)(NC(=O)CN)c1ccccc1 (stereo not drawn) |  | -8.68% (inactive) | 
36 | COc1cc(N)c(Cl)cc1C(=O)NC1CCN(CCCOc2ccc(F)cc2)CC1OC (stereo not drawn) |  |  | 15 µM (active)
37 | Cc1c(N(C)CS(=O)(=O)O)c(=O)n(-c2ccccc2)n1C |  | -3.95% (inactive) | 
38 | COc1cccc2c1C(=O)c1c(O)c3c(c(O)c1C2=O)C[C@@](O)(C(=O)CO)C[C@@H]3O[C@H]1C[C@H](N)[C@H](O)[C@H](C)O1 |  |  | 188 nM (active) and 33.2 nM (active)
39 | CN1[C@@H]2CC[C@H]1CC(OC(=O)c1c[nH]c3ccccc13)C2 (stereo partly drawn) |  |  | inactive

assay: Primary qHTS for inhibitors of nuclear receptor binding SET domain protein 2 (NSD2) in an RCH-ACV wild type WT cells (2C) (AID 1645877); conditions: RCH-ACV (leukaemia line) NSD2 WT (2C) viability, CellTiter-Glo, 72 h; series mostly up to 44.9 µM; activity change, negative = cell killing: at the top concentration

Row | Compound | outcome | activity change, negative = cell killing | Potency
40 | CN=C(NC#N)NCCSCc1csc(N=C(N)N)n1 | inactive |  | 
41 | Cc1ncc(CSSCc2cnc(C)c(O)c2CO)c(CO)c1O |  | -7.74% (inactive) | 
42 | C[C@@H]1CN(CCCn2c3ccccc3c3ccccc32)C[C@H](C)N1 |  |  | 23.7 µM (active)
43 | CC(O)(P(=O)(O)O)P(=O)(O)O |  | 9.55% (inactive) | 
44 | COc1c(C)c2c(c(O)c1C/C=C(\C)CCC(=O)O)C(=O)OC2 |  |  | 53.1 nM (active) and 590 nM (active)
45 | COc1ccc(C2C(=O)c3ccccc3C2=O)cc1 |  | 7.02% (inactive) | 
46 | OC[C@@H](O)[C@@H](O[C@@H]1O[C@H](CO)[C@H](O)[C@H](O)[C@H]1O)[C@H](O)[C@@H](O)CO | inactive |  | 
47 | CCOc1ccc2nc3cc(N)ccc3c(N)c2c1 |  |  | 5.31 µM (active)
48 | CNC(=O)CN(CCN(CCN(CC(=O)[O-])CC(=O)NC)CC(=O)[O-])CC(=O)[O-].O.[Gd+3] | inactive |  | 
49 | CCCSS/C(CCO)=C(\C)N(C=O)Cc1cnc(C)nc1N |  |  | 16.8 µM (active)
50 | CN=C(NC#N)Nc1ccc(C2=NNC(=O)CC2C)cc1 (stereo not drawn) |  | 1.67% (inactive) | 
51 | COC(=O)C1=C(C)NC(C)=C(C(=O)O[C@@H]2CCCN(Cc3ccccc3)C2)[C@@H]1c1cccc([N+](=O)[O-])c1 |  |  | 20.5 µM (active)
52 | CCOc1ccc(NC(=O)CC(C)O)cc1 (stereo not drawn) |  | -5.71% (inactive) | 
53 | COc1cc(C(=S)N2CCOCC2)cc(OC)c1OC |  | -14% (inactive) | 
54 | COc1cccc(OC)c1C(=O)N[C@@H]1C(=O)N2[C@@H]1SC(C)(C)[C@@H]2C(=O)O |  | -7.81% (inactive) | 
55 | C[C@H](CCC(=O)O)[C@H]1CC[C@H]2[C@@H]3C(=O)C[C@@H]4CC(=O)CC[C@]4(C)[C@H]3CC(=O)[C@]12C |  | 4.99% (inactive) | 
56 | CC[N+](CC)(CCNC(=O)C(=O)NCC[N+](CC)(CC)Cc1ccccc1Cl)Cc1ccccc1Cl |  | -8.65% (inactive) | 
57 | CCOC(=O)OC(C)OC1=C(C(=O)Nc2ccccn2)N(C)S(=O)(=O)c2ccccc21 (stereo not drawn) | inactive |  | 
58 | CC(C)(CO)[C@@H](O)C(=O)NCCCO |  | 2.56% (inactive) | 
59 | CC(=O)OCC(=O)[C@@]12OC(C)(C)O[C@@H]1C[C@H]1[C@@H]3C[C@H](F)C4=CC(=O)C=C[C@]4(C)[C@@]3(F)[C@@H](O)C[C@@]12C |  |  | 0.9 nM (active) and inactive

Row | Compound | outcome | activity change, negative = cell killing | Potency
60 | CCC(=O)c1c(O)cc(O)cc1O |  | -2.12% (inactive) | 
61 | CCCCS(=O)(=O)N[C@@H](Cc1ccc(OCCCCC2CCNCC2)cc1)C(=O)O |  |  | inactive
62 | CCCCOc1ccc(C(=O)CCN2CCCCC2)cc1 |  |  | 13.3 µM (active)
63 | CN(C)CCOc1ccccc1Cc1ccccc1 |  | 2.85% (inactive) | 
64 | Nc1ccc(/C=C/c2ccc(N)cc2S(=O)(=O)O)c(S(=O)(=O)O)c1 | inactive [at 0.588 µM] |  | 
65 | O=C1[C@H]2CCCC[C@H]2C(=O)N1CCCCN1CCN(c2nsc3ccccc23)CC1 |  |  | 23.7 µM (active)
66 | CC(=O)N(O)CCCCCNC(=O)CCC(=O)N(O)CCCCCNC(=O)CCC(=O)N(O)CCCCCN |  |  | 4.73 µM (active) and 4.68 µM (active)
67 | Cc1c(C(N)=O)cc([N+](=O)[O-])cc1[N+](=O)[O-] |  | -5.26% (inactive) | 
68 | Cc1cccn2c(=O)c(-c3nnn[nH]3)cnc12 |  | -18.9% [at 17.3 µM] (inactive) | 
69 | CC(=O)OCC(=O)NCCCOc1cccc(CN2CCCCC2)c1 | inactive |  | 
70 | CCOc1ccc(Cc2nccc3cc(OCC)c(OCC)cc23)cc1OCC |  |  | 2.37 µM (active)
71 | NC(CS)C(=O)O (stereo not drawn) | inactive |  | 
72 | CCCCCCCCCCCCCCCC[N+](C)(C)CCN(Cc1ccc(OC)cc1)c1ncccn1 |  |  | 0.75 µM (active)
73 | C/C=C/c1ccc(OC)cc1 |  | 9.33% (inactive) | 
74 | CC(Cc1ccccc1)(NC(=O)CN)c1ccccc1 (stereo not drawn) |  | -18% (inactive) | 
75 | COc1cc(N)c(Cl)cc1C(=O)NC1CCN(CCCOc2ccc(F)cc2)CC1OC (stereo not drawn) |  |  | 21.1 µM (active)
76 | Cc1c(N(C)CS(=O)(=O)O)c(=O)n(-c2ccccc2)n1C | inactive |  | 
77 | COc1cccc2c1C(=O)c1c(O)c3c(c(O)c1C2=O)C[C@@](O)(C(=O)CO)C[C@@H]3O[C@H]1C[C@H](N)[C@H](O)[C@H](C)O1 |  |  | 150 nM (active) and 26.3 nM (active)
78 | CN1[C@@H]2CC[C@H]1CC(OC(=O)c1c[nH]c3ccccc13)C2 (stereo partly drawn) |  |  | inactive
